Screening data: PubChem, National Center for Advancing Translational Sciences (NCATS)
A selection: hits, their analogues and other compounds. The true share with any hit is near 10%.
HP1b binding inh: inhibitors of HP1-beta chromodomain binding to methylated histone tails; AlphaScreen HP1-beta / biotin-H3K9me3 peptide binding; Potency, µM (doses to about 114 µM), actives largely listed as inhibitors; 0.56% of 390,000 active; further: nearly all actives have a fitted effect of over 70% in size
Target sequence (P83916 whole entry, looked up): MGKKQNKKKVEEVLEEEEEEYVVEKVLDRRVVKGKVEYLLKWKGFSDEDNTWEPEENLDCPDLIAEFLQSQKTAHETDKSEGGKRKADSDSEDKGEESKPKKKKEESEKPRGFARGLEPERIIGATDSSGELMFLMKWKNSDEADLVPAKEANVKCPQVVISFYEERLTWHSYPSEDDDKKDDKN
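Compound inhibition of the preformed complex between 50 nM HP1-beta and 50 nM biotinylated H3K9me3 peptide was read by AlphaScreen. Buffer was PBS pH 7.4 with 0.01% Tween-20. Incubations ran 30 min at room temperature, with 10 ug/mL donor/acceptor beads.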
G9a inh: inhibitors of human histone lysine methyltransferase G9a; Q96KQ7; G9a H3K9 monomethylation, AlphaScreen, 2 h; Potency, µM (doses to about 102 µM), hits mostly inhibitors; 8.8% of 350,000 active; AID 504332; further: nearly all actives have a fitted effect of over 75% in size
Target sequence (Q96KQ7 913-1193 limits assumed): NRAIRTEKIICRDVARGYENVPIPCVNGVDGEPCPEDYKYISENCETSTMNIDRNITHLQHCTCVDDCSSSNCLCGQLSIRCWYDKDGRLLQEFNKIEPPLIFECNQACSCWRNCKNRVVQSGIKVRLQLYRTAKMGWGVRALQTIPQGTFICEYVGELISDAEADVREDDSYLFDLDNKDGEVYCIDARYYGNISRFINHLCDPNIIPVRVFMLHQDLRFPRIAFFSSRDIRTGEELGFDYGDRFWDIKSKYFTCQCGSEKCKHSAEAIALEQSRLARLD
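Step 1: enzyme (final 20 nM) with compound, 15 min RT. Step 2: substrate peptide 500 nM and SAM 20 uM, 2 h RT. Step 3: anti-H3K9me1 antibody and AlphaScreen beads, 10 min, then plate read.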
BAZ2B inh: BAZ2B (human) inhibition; Q9UIF8; 4.4% of 360,000 active; Potency, µM (series often up to 114 µM), actives largely listed as inhibitors; AlphaScreen BAZ2B-H3K14Ac peptide displacement; AID 504333; further: nearly all actives have a fitted effect of over 60% in size
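Inhibition is scored as reduced AlphaScreen emission. The BAZ2B/b-H3(5-23)K14Ac complex (50 nM each) in PBS pH 7.4, 0.01% Tween-20 meets compound (up to 110 uM) for 30 min at RT before bead addition.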
JMJD2A Tudor inh: inhibitors of human JMJD2A Tudor domain; Potency, µM (titrated, usually from 114 µM), hits mostly inhibitors; AlphaScreen JMJD2A-Tudor / H3K4me3 peptide binding; AID 504339; 4.4% of 390,000 active; further: nearly all actives have a fitted effect of over 50% in size
GLS inh: blocks human kidney-isoform glutaminase activity; O94925; GLS enzymatic activity, qHTS titration; Potency, µM (top dose mostly 45.5 µM), usual class: inhibitors; 0.21% of 410,000 active; AID 624170
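Compounds were pin-transferred onto hKGA, after which L-glutamine (1 mM solution) and a detection mix of glutamate oxidase, HRP and Amplex Red were added. Initial and 30 min RT fluorescence reads were collected.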
Each line names hits and unclear results; the compound was inactive in the other large screens. The call rests on the fitted dose curve; in most records, active means well fitted curve in the direction sought with a large enough effect; inconclusive means small, poorly fitted or top-dose-only effect, or another doubt; inactive means no such curve, though single readings can be large; an effect the other way counts as inactive or inconclusive.

CCOc1ccc(CCNC(=O)CN2C(=O)COc3ccc(S(=O)(=O)N4CCC(C)CC4)cc32)cc1	none
COc1ccc(-c2nc3ccccc3o2)cc1NC(=O)C(C)(C)Oc1ccc(Br)cc1	none
Cc1ccc(/C=N/n2c(-c3cccs3)n[nH]c2=S)cc1	G9a inh 0.447µM, JMJD2A Tudor inh 50.1µM
CCN(CC)c1ccc(S(=O)(=O)N2CCOCC2)cc1NC(=O)CSc1nncs1	G9a inh 35µM
COc1ccc(CN(CC2CCC(C(=O)O)CC2)C(=S)Nc2ccc(C)c(Cl)c2)cc1 (configuration not stated)	G9a inh inconclusive
OCC1OC(Nc2ccccc2C=NO)C(O)C1O (configuration not stated)	none (no result: HP1b binding inh, G9a inh, BAZ2B inh, JMJD2A Tudor inh)
CNC(=S)N(CCc1c(C)[nH]c2ccc(C)cc12)Cc1ccc(OC)c(OC)c1	G9a inh 50µM, BAZ2B inh 32µM, JMJD2A Tudor inh inconclusive
O=C(NCc1cccnc1)Nc1ccc(F)cc1F	none
COc1ccc(NCC(=O)N/N=C/C=C\c2ccccc2)cc1	G9a inh 28.2µM, BAZ2B inh inconclusive, JMJD2A Tudor inh inconclusive
CC1CCc2c(sc(NC(=O)c3ccc(N4C(=O)CCC4=O)cc3)c2C(N)=O)C1 (configuration not stated)	none
Cc1cc(C)c(NS(=O)(=O)c2cccc3cccnc23)c(C)c1	G9a inh inconclusive
COc1ccc(NC(=S)NC(=NS(=O)(=O)c2ccc(Cl)cc2)c2ccccc2)cc1	HP1b binding inh inconclusive (no result: G9a inh, BAZ2B inh)
O=C(Nc1cc(Br)c(O)c(Br)c1)c1cccc(NC(=O)c2ccco2)c1	G9a inh 40µM, BAZ2B inh 50µM
CCCN(CCC)CCNC(=O)C1CCN(c2nc3ccc(CC)cc3s2)CC1	none
CN1CCc2c(sc3nc(NN)n(-c4ccc(Cl)cc4)c(=O)c23)C1	G9a inh 45µM, BAZ2B inh inconclusive, JMJD2A Tudor inh inconclusive
Cc1cc(=O)[nH]c(-n2[nH]c3c(c2=O)CCCC3)n1	BAZ2B inh 13µM, JMJD2A Tudor inh 2.2µM
CC(=O)c1sc(NCc2ccccc2)nc1C	G9a inh 70.8µM, BAZ2B inh inconclusive
Cc1cccn2c(=O)c(C=O)c(Sc3ncccn3)nc12	G9a inh 40µM
Cn1cc(CN2CCc3ccccc3C2)c2ccccc21	G9a inh inconclusive
COc1ccc(CCNC(=O)c2ccc(OCC(=O)N3CCOCC3)c(OC)c2)cc1	G9a inh 8.9µM
COc1ccc(NC(=O)CN(C)C(=O)Cc2ccc3c(c2)CCC3)cc1	G9a inh 50µM
O=C(Nc1ccccc1SC(=O)c1ccccc1)c1ccccc1	none (no result: HP1b binding inh, G9a inh, BAZ2B inh, JMJD2A Tudor inh)
CNC(=O)N(O)C1N(C)C(=O)N(CC(=O)OC)C1(C)C (configuration not stated)	JMJD2A Tudor inh 16µM
Cc1c(O)cc2c(c1O)C(=O)CC(c1ccc(O)cc1)O2 (configuration not stated)	G9a inh inconclusive, BAZ2B inh 56µM, JMJD2A Tudor inh inconclusive
Cc1ccc(/C(O)=C2/C(=O)C(=O)N(CCN3CCOCC3)C2c2cccnc2)cc1 (configuration not stated)	G9a inh inconclusive, JMJD2A Tudor inh 89µM
Cn1c(C(=O)OCC(=O)NCc2ccc(F)cc2)cc2occc21	none
CCOc1cc(Br)cc(/C=N/NC(=O)c2cccnc2)c1O	BAZ2B inh 28µM, JMJD2A Tudor inh 40µM
Cc1ccc(C)c(/C(O)=C2/C(=O)C(=O)N(CCN3CCOCC3)C2c2ccc(C)o2)c1 (configuration not stated)	G9a inh 14µM, JMJD2A Tudor inh inconclusive
Cc1cc(/C=C2/SC(=S)N(c3cccc(Cl)c3)C2=O)c(C)n1-c1cccnc1	JMJD2A Tudor inh inconclusive (no result: G9a inh, BAZ2B inh)
Nc1cc(OCC(F)(F)F)cc([N+](=O)[O-])c1	none
CCS(=O)(=O)n1nc(C(=O)N2CCOCC2)nc1N	G9a inh inconclusive, BAZ2B inh inconclusive, JMJD2A Tudor inh 89.1µM
